# Inconclusive results are not listed. Calls of active or inactive are those of the source. The calls were made as follows: active = hit-call score of the fitted dose curve at least 0.9, where 1 is the maximum; inconclusive = response in the unintended direction; inactive = score below 0.9.
# Experiments:
# [1] = test system: Thyroperoxidase (TPO), gene 445522; experiment: CCTE_Simmons_GUA_TPO: CCTE's Guaiacol Assay for Thyroperoxidase (TPO) Inhibition, Simmons Lab (AID 2283750)
# Summary of the method: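 Porcine thyroid microsomes (25 ug) in 200mM potassium phosphate, preincubated 30 s at 37C with compound (8 concentrations, 5 nM–87.5 uM) and 35mM guaiacol; 1mM H2O2 starts reaction. Absorbance change at 450nm over first 80 s; loss of signal versus DMSO, three replicates.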
# [2] = ArunA_Migration_hNP: ArunA Biomedical's Oris Neuroprogenitor (hNP) Cell Migration Assay (AID 2283754)
# Summary of the method: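 Human H9-derived hNP1 neuroprogenitors on Matrigel with LIF/bFGF, plated around seeding stoppers for 16 h at 37C; stoppers removed at start of 72 h chemical exposure. Calcein-AM staining, fluorescence 494/517 nm in detection zone; loss-of-signal vs DMSO; cytochalasin D control.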
smiles,measurement,setting,value
CSC(=O)c1cccc2nnsc12,outcome,[1],inactive
N[C@@H](Cc1cc(I)c(Oc2ccc(O)c(I)c2)c(I)c1)C(=O)O,AC50,[1],13.1 µM (active)
CC(C)(c1ccc(O)cc1)c1ccc(O)cc1,outcome,[2],inactive
CC(C)CCCCCCc1ccc(O)cc1,AC50,[2],17 µM (active)
